According to ChEMBL document CHEMBL3433997, “St. Jude Leishmania screening dataset” (2016):

Biological target: Glucose transporter (Leishmania mexicana) (UniProt O61059)
Test: ST_JUDE_LEISH: Cytotoxicity at 2uM final concentration against transgenic Leishmania Mexicana promastigotes LmGT2 that are glucose transport deficient and complemented with the L. Mexicana glucose transporter 2. Activity is measured by DNA content using SYBR green in vitro
Assay type: functional

Row | SMILES | inhibition [%]
1 | CCCNCc1ccc(-c2ccc(CN(Cc3cnc(C)cn3)C(=O)CC#N)cc2)nc1 | -1.49
2 | N#Cc1ccc(N2CCN(Cc3ccc(-c4ccc(-c5nc6ccccc6[nH]5)s4)cc3)CC2)nc1 | 2.59
3 | COc1ccc(CCNC(=O)c2cc(C)ccc2O)cc1-c1ccc(C(C)(C)C)cc1 | 4.35
4 | OC(CNCc1ccccc1)c1cc(OCc2ccccc2)cc(OCc2ccccc2)c1 (stereo not given) | -0.63
5 | COc1cc(Nc2nccc(N3CCC(NC(=O)C(C)c4ccc(Cl)cc4)C3)n2)cc(OC)c1OC (stereo not given) | 1.19
6 | O=C(Nc1cccc(-c2nn3ccccc3c2-c2ccnc(Nc3cccc(F)c3)n2)c1)c1c(F)ccc(F)c1Cl | 6.24
7 | COc1ccc2cc(C(c3nnnn3CC3CCCO3)N3CCc4ccccc43)c(=O)[nH]c2c1 (stereo not given) | 2.23
8 | O=C1CCCN1CCCNCc1ccc(-c2ccc(-c3nc4cc(F)ccc4[nH]3)cc2)cc1 | 12.3
9 | O=[N+]([O-])c1ccc(C2=NN(S(=O)(=O)c3c(Cl)cc(Cl)cc3Cl)CCCC2)cc1 | -0.34
10 | Cc1ccc(C(=O)Nc2cc(C(F)(F)F)cc(C(F)(F)F)c2)cc1[N+](=O)[O-] | 7.77
11 | c1cncc(Oc2ccc(Nc3ccnc4cc(-c5cccc(CN6CCOCC6)c5)ccc34)cc2)c1 | -1.76
12 | CC(=O)Nc1ccc(OCCCN(Cc2ccccc2C(F)(F)F)c2ccc(C(F)(F)F)c(C#N)c2)c(Cl)c1 | 1.94
13 | Cc1cccc2nc(-c3cccc(-c4cccc(NC(=O)c5cccnc5)c4)c3)[nH]c12 | -3.86
14 | CC(C)(C)c1ccc(NC(=O)c2cccc(CN3CCCN(Cc4ccc(F)cc4)CC3)c2)cc1 | 1.15
15 | COc1cc2nc(N3CCC(CNC(=O)c4cccc5cccnc45)CC3)nc(N)c2cc1OC | 3.91
16 | COC(=O)Nc1cc(C(F)(F)F)ccc1N1CCCC(NS(=O)(=O)c2ccc(C(C)(C)C)cc2)C1 (stereo not given) | 7.77
17 | CCN(CC)CCCC(C)Nc1ccnc2ccc(-c3ccccc3)cc12 (stereo not given) | 1.04
18 | COc1ccc2c(C)cc(NCCCN(C)C)nc2c1 | -1.1
19 | CCc1c[nH]c2c(N3CCCC3=O)cc(C(=O)N[C@@H](Cc3ccccc3)[C@H](O)CNC(C)(C)CCCC(C)C)cc12 | 8.72
20 | CC(C)CNCc1cccc(-c2ccc(CN(CCCN3CCN(C)CC3)C(=O)/C=C/c3ccccc3)cc2)c1 | 3.9

Row | SMILES | inhibition [%]
21 | Oc1ccc(-c2nc(-c3ccc4oc5ccc(-c6[nH]c(-c7ccc(O)cc7)nc6-c6ccccc6)cc5c4c3)c(-c3ccccc3)[nH]2)cc1 | -0.47
22 | COc1ccc(CN2CCC(CNCc3cccc(-c4ccccc4)c3)CC2)cc1 | 3.8
23 | CCCCNCc1ccc(-c2nc(CN(CCCN3CCN(C)CC3)C(=O)Nc3cccc(Cl)c3)cs2)cc1 | 5.61
24 | CCCCCC(NCCCC)c1ccc(OCCOc2ccc(C(CCCCC)NCCCC)cc2)cc1 (stereo not given) | 85.3
25 | CC(C)[C@H](NCC(=O)c1ccccc1)C(=O)O | -0.17
26 | NC(=O)c1ccccc1Nc1nc(Nc2cccc(N3CCN(CCO)CC3)c2)ncc1Cl | 57.8
27 | CCc1ccc(C2CCN(CCCCNC(=O)c3ccc(NC(=O)c4ccc(Cl)cc4)cc3)CC2)c(OCCO)c1 | 1.61
28 | Nc1nc2c(ncn2OC[C@H]2COP(=O)(O)CO2)c(=O)[nH]1 | -1.54
29 | Cc1ccc(C(=O)Nc2cc(S(=O)(=O)N3CCCC3)ccc2OCC(F)(F)F)cc1 | 4.69
30 | CCN1CCC(N(Cc2ccc(-c3ccc(C(F)(F)F)cc3)cc2)C(=O)Cn2nc(C)c(=O)cc2SCc2ccc(F)cc2)CC1 | 0.46
31 | O=C(/C=C/c1ccc(Cl)cc1)NCCCCCN1CCC(C(=O)Nc2ccc(Cl)cc2)CC1 | 2.24
32 | Cc1cc(OCC2CCN(c3ncc(C(=O)NC4CC4)cc3Cl)CC2)ccc1F | -1.06
33 | C=CCC(C)n1ncc2c3c(N)nc(N)nc3ccc21 (stereo not given) | -0.24
34 | COc1ccc(C(=O)C2CC2CN(C)CC(O)c2cc(C)c(OC)cc2C)cc1 (stereo not given) | 6.57
35 | C=Cc1ccccc1C1(O)CCN(CCCCNC(=O)c2ccc(-c3ccc(C#N)cc3)cc2)CC1 | -1.41
36 | C=CCc1cccc(OC)c1OCCCON1C(=N)N=C(N)NC1(C)C | 0.43
37 | CCN(CCCN1CCCCC1)c1cc(C)nc(Nc2ccc(C)cc2C)n1 | 2.76
38 | Clc1ncnc2ncn(Cc3cccc(Br)c3)c12 | 10.8
39 | CC(C)C1C(=O)N(S(C)(=O)=O)C2CCN(C(=O)c3ccc(CN4CCCCC4)c([N+](=O)[O-])c3)C12 (stereo not given) | -1.4
40 | CCc1ccc(NC(=O)N(CCCn2ccnc2)Cc2csc(-c3ccc(CNCc4ccccc4)cc3)n2)cc1 | 2.49
